The source made the active and inactive calls. How the source made its calls: active means hit-call score of the fitted dose curve at least 0.9, where 1 is the maximum; inactive means score below 0.9.
Columns and labels:
[1] = ATG_GLI_CIS: Attagene CIS-FACTORIAL HepG2 Assay for human Zinc Finger Protein GLI1 (AID 2282945); conditions: HepG2, Attagene cis-factorial reporter mRNA, GLI element; actives raise or lower the signal
Method in brief: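 Bidirectional curve fits relative to DMSO, using reporter mRNA levels from RT-PCR plus capillary electrophoresis. Cells were HepG2 transiently carrying cis-regulated reporter constructs, harvested 24 h after dosing.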

[2] = molecular target: Bile acid receptor (Homo sapiens) (UniProt Q96RI1); assay: ATG_IR1_CIS: Attagene CIS-FACTORIAL HepG2 Assay for human Nuclear Receptor Subfamily 1 Group H Member 4 (NR1H4), IR1 submotif (AID 2282946); conditions: IR1 reporter transcription, actives raise or lower the signal
Method in brief: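 HepG2 cells transiently transfected with multiplexed cis-element reporter units read endogenous transcription factor activity. After 24 h compound exposure, reporter mRNA was quantified by RT-PCR, fluorescent labelling, HpaI digestion and capillary electrophoresis; bidirectional fitting versus DMSO baseline.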

[3] = ATG_ISRE_CIS: Attagene CIS-FACTORIAL HepG2 Assay for human Interferon Regulatory Factor 1 (IRF1) binding to an Interferon-Stimulated Response Element (ISRE) (AID 2282948); conditions: HepG2 ISRE cis-reporter (Attagene), mRNA transcription readout; actives raise or lower the signal
Method in brief: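 Read-out: fluorescent RT-PCR products resolved by capillary electrophoresis, reporting endogenous transcription factor activity via ISRE-driven reporter mRNA in transfected HepG2 cells dosed for 24 h; gain or loss fitted relative to DMSO.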

[4] = ATG_M_32_CIS: Attagene CIS-FACTORIAL HepG2 Assay for M32 Transcription Factor (Internal Marker) (AID 2282949); conditions: HepG2 Attagene cis-factorial M32 reporter, mRNA; actives raise or lower the signal;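 further: background control marker of the multiplexed CIS panel rather than a real target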
Method in brief: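 HepG2 human liver cells transiently transfected with cis-promoter-driven multiple reporter transcription units, dosed 24 h. Reporter mRNA quantified by RT-PCR, FAM-labelled primer extension, HpaI digest and capillary electrophoresis; bidirectional fit versus DMSO baseline.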

[5] = ATG_M_06_CIS: Attagene CIS-FACTORIAL HepG2 Assay for M06 Transcription Factor (Internal Marker) (AID 2282950); conditions: HepG2 Attagene CIS-FACTORIAL M06 internal marker reporter; actives raise or lower the signal
Method in brief: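 Serves as a background control readout. Transfected HepG2 exposed to compounds for 24 h, then reporter transcripts quantified by fluorescent RT-PCR and capillary electrophoresis. Both directions fitted against DMSO baseline.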

[6] = molecular target: Hypoxia-inducible factor 1-alpha (Homo sapiens) (UniProt Q16665); assay: ATG_HIF1a_CIS: Attagene CIS-FACTORIAL HepG2 Assay for human Hypoxia Inducible Factor 1 (HIF1A) (AID 2282951); conditions: HepG2 Attagene cis-factorial HIF1a reporter transcription; actives raise or lower the signal
Method in brief: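 Transient MRTU transfection of human HepG2 liver cells, 24 h compound treatment, then total RNA isolation, oligo(dT) reverse transcription, PCR amplification, fluorescent labelling and capillary electrophoresis of reporter fragments. Gain or loss relative to DMSO.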

[7] = molecular target: Hepatocyte nuclear factor 6 (Homo sapiens) (UniProt Q9UBC0); assay: ATG_HNF6_CIS: Attagene CIS-FACTORIAL HepG2 Assay for human Hepatocyte Nuclear Factor 6 (HNF6) (AID 2282952); conditions: HepG2 Attagene cis-factorial HNF6 reporter transcription; actives raise or lower the signal
Method in brief: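 Readout: fluorescent reporter-transcript fragments resolved by capillary electrophoresis after RT-PCR, reflecting endogenous factor activity in transfected HepG2. Exposure 24 h. Gain or loss of signal fitted bidirectionally against DMSO.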

[8] = molecular target: Heat shock factor protein 1 (Homo sapiens) (UniProt Q00613); assay: ATG_HSE_CIS: Attagene CIS-FACTORIAL HepG2 Assay for human Heat Shock Transcription Factor 1 (HSE) (AID 2282953); conditions: HepG2 HSE cis-reporter, Attagene RNA transcription; actives raise or lower the signal
Method in brief: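 Endogenous transcription factor activity in transiently transfected HepG2, read as reporter mRNA by RT-PCR with fluorescent capillary electrophoresis after 24 h. Gain or loss of signal fitted versus DMSO baseline.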

[9] = ATG_MRE_CIS: Attagene CIS-FACTORIAL HepG2 Assay for human Metal Responsive Element (MRE) (AID 2282954); conditions: HepG2 MRE cis-reporter transcription, Attagene multiplex; actives raise or lower the signal
Method in brief: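 Endogenous MRE-dependent transcription read as reporter mRNA in transiently transfected human HepG2 cells at 24 h. RNA reverse-transcribed, PCR-amplified, labelled and resolved by capillary electrophoresis; gain or loss relative to DMSO.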

[10] = molecular target: Paired box protein Pax-6 (Homo sapiens) (UniProt P26367); assay: ATG_Pax6_CIS: Attagene CIS-FACTORIAL HepG2 Assay for human Paired Box 6 (PAX6) (AID 2282956); conditions: HepG2 CIS-FACTORIAL PAX6 reporter transcription, RNA readout; actives raise or lower the signal
Method in brief: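 Readout: reporter transcript fluorescence after RT-PCR and capillary electrophoresis. Cells: HepG2, transiently transfected with cis-regulated MRTUs. Exposure 24 h. Gain or loss of signal fitted bidirectionally relative to DMSO.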

[11] = ATG_PXRE_CIS: Attagene CIS-FACTORIAL HepG2 Assay for human Pregnane X Receptor Element (PXRE) (AID 2282957); conditions: HepG2 Attagene CIS-FACTORIAL PXRE reporter, mRNA; actives raise or lower the signal
Method in brief: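 Read-out: fluorescence of reporter-specific RT-PCR products resolved by capillary electrophoresis, fitted bidirectionally relative to DMSO. Human HepG2 liver cells carried transfected cis-promoter reporter units and were exposed to chemicals for 24 h.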

[12] = ATG_PPRE_CIS: Attagene CIS-FACTORIAL HepG2 Assay for human Peroxisome Proliferator-activated Response Element (PPRE) (AID 2282958); conditions: HepG2 PPRE cis-element reporter, Attagene transcription factor profiling; actives raise or lower the signal
Method in brief: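 HepG2, transient MRTU transfection (cis promoter elements, endogenous TFs). 24 h dosing. RNA → oligo(dT) RT → PCR → 6-FAM primer extension → HpaI digest → CE. Bidirectional fit vs DMSO.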

[13] = ATG_RORE_CIS: Attagene CIS-FACTORIAL HepG2 Assay for human RAR-related Orphan Receptor Element (RORE) (AID 2282959); conditions: HepG2 Attagene cis-factorial RORE reporter, mRNA; actives raise or lower the signal
Method in brief: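 Transient MRTU transfection of human HepG2 liver cells (FuGene 6); 24 h compound exposure; TriZol RNA, oligo(dT) RT, PCR, FAM labeling, HpaI cut, CE fragment analysis. DMSO = negative control/baseline.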

[14] = ATG_Sox_CIS: Attagene CIS-FACTORIAL HepG2 Assay for human SRY-box transcription factor (SOX) (AID 2282960); conditions: HepG2 Attagene cis-factorial SOX reporter, mRNA; actives raise or lower the signal
Method in brief: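 Endogenous factor activity in human liver HepG2 cells carrying transfected cis-regulated reporter units. RNA taken 24 h post-dose, reverse-transcribed, PCR-amplified and sized by capillary electrophoresis. Gain or loss of signal fitted relative to DMSO.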

[15] = molecular target: Transcription factor Sp1 (Homo sapiens) (UniProt P08047); assay: ATG_Sp1_CIS: Attagene CIS-FACTORIAL HepG2 Assay for human Specificity Protein 1 (Sp1) (AID 2282961); conditions: HepG2 Sp1 cis-reporter transcription, actives raise or lower the signal
Method in brief: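 Transient MRTU-transfected HepG2, 24 h compound exposure. Total RNA → oligo(dT) RT → PCR of reporter → 6-FAM primer extension → HpaI digest → CE. Endpoint fitted both directions vs DMSO.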

[16] = ATG_SREBP_CIS: Attagene CIS-FACTORIAL HepG2 Assay for human Sterol Regulatory Element Binding (SREBP) (AID 2282962); conditions: HepG2 Attagene cis-factorial SREBP reporter, mRNA; actives raise or lower the signal
Method in brief: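 Readout: fluorescent reporter-transcript peaks resolved by capillary electrophoresis after RT-PCR. Cells were human HepG2 carrying transfected cis-promoter reporter constructs, dosed for 24 h. Gain or loss of signal was fitted against DMSO controls.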

[17] = ATG_TA_CIS: Attagene CIS-FACTORIAL HepG2 Assay for human TA Basal Promoter (AID 2282964); conditions: HepG2 Attagene CIS-factorial TA basal promoter reporter; actives raise or lower the signal
Method in brief: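 Background-control readout: TA basal promoter reporter mRNA, fitted in both directions relative to DMSO. Measured by RT-PCR and capillary electrophoresis 24 hours after treating HepG2 human liver cells transiently carrying multiplexed cis-regulated reporter constructs.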

[18] = ATG_GRE_CIS: Attagene CIS-FACTORIAL HepG2 Assay for human Glucocorticoid Response Elements (GRE) (AID 2282947); conditions: HepG2 GRE cis-reporter, Attagene multiplex mRNA; actives raise or lower the signal
Method in brief: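 Reporter transcripts read by RT-PCR with capillary electrophoresis fluorescence after a 24 h chemical exposure of HepG2 cells transiently transfected with multiple cis-element reporter units. Gain or loss fitted against DMSO.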

[19] = molecular target: Signal transducer and activator of transcription 3 (Homo sapiens) (UniProt P40763); assay: ATG_STAT3_CIS: Attagene CIS-FACTORIAL HepG2 Assay for human Signal Transducer and Activator of Transcription 3 (STAT3) (AID 2282963); conditions: HepG2, Attagene cis-factorial STAT3 reporter transcription; actives raise or lower the signal
Method in brief: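 Readout is reporter transcript quantified by RT-PCR and capillary electrophoresis, with 6-FAM primer extension and HpaI digestion. Total RNA is taken 24 h after dosing transiently transfected HepG2 carrying cis-regulated reporter units. Bidirectional fit against DMSO.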

[20] = ATG_PBREM_CIS: Attagene CIS-FACTORIAL HepG2 Assay for human Phenobarbital-responsive Enhancer Module (PBREM) (AID 2282955); conditions: HepG2 PBREM cis-reporter, Attagene multiplexed transcription; actives raise or lower the signal
Method in brief: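 Endogenous transcription factors in human liver HepG2 cells drive a PBREM cis-element reporter, whose transcript level after 24 h treatment is quantified by RT-PCR with capillary electrophoresis; activity fitted in both directions against DMSO.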

Measured: AC50

Chain of Paired box protein Pax-6 (Homo sapiens) (P26367 whole entry, looked up): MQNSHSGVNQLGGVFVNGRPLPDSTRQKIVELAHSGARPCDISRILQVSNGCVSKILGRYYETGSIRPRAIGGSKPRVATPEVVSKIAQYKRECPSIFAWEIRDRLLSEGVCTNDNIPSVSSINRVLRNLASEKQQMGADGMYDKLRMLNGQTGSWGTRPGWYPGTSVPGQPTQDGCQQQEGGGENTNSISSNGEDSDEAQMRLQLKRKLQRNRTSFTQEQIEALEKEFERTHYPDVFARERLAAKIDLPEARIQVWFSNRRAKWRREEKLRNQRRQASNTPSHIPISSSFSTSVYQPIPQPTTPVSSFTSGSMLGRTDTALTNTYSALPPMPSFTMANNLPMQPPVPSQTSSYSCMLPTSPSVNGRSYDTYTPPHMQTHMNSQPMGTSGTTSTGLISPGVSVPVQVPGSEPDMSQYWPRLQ
Chain of Signal transducer and activator of transcription 3 (Homo sapiens) (P40763 whole entry, looked up): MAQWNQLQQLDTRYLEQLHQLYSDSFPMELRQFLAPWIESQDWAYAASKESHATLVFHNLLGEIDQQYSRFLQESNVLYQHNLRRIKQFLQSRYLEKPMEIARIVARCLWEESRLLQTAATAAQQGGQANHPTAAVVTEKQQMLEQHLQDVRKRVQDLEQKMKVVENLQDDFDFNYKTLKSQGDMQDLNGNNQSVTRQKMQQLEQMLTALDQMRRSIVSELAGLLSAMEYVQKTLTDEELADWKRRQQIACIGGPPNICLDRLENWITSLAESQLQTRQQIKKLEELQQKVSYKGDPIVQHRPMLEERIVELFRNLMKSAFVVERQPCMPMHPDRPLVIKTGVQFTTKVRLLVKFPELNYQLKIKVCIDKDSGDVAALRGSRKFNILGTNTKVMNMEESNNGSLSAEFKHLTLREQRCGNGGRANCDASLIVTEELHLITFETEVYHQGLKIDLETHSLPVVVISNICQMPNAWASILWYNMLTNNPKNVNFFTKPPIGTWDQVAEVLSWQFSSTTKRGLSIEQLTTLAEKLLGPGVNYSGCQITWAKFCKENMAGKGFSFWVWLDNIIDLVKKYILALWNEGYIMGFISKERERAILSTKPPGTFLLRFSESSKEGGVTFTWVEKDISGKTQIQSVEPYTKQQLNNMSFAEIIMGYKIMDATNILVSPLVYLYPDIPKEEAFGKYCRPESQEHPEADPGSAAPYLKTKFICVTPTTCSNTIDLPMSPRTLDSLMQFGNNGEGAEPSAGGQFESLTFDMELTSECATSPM
Chain of Bile acid receptor (Homo sapiens) (Q96RI1 whole entry, looked up): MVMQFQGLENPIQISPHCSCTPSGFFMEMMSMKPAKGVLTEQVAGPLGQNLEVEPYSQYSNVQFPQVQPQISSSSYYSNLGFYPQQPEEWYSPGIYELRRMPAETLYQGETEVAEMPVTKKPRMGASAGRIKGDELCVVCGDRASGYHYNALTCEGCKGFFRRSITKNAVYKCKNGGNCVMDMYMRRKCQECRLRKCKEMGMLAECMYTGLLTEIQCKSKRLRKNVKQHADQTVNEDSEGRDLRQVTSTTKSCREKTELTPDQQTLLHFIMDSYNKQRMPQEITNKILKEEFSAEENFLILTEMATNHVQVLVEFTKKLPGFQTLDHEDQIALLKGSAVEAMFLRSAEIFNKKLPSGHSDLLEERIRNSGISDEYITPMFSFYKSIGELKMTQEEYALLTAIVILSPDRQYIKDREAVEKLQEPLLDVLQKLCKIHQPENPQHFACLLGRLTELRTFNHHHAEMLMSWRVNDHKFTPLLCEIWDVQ
Chain of Heat shock factor protein 1 (Homo sapiens) (Q00613 whole entry, looked up): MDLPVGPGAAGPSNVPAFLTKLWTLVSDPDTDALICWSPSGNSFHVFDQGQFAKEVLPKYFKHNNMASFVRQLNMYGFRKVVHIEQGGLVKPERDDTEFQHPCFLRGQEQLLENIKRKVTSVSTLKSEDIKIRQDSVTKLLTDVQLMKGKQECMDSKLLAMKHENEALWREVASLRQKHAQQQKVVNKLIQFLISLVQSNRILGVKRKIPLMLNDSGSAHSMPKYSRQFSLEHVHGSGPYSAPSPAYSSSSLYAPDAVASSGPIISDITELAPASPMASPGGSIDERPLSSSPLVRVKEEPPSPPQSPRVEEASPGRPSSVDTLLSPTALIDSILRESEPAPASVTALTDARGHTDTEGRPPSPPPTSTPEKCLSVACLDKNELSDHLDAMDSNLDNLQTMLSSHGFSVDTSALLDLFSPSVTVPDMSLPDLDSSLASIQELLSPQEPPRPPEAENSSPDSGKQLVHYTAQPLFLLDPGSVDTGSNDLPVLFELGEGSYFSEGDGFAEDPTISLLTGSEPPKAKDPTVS
Chain of Hypoxia-inducible factor 1-alpha (Homo sapiens) (Q16665 whole entry, looked up, the tested form may be a part): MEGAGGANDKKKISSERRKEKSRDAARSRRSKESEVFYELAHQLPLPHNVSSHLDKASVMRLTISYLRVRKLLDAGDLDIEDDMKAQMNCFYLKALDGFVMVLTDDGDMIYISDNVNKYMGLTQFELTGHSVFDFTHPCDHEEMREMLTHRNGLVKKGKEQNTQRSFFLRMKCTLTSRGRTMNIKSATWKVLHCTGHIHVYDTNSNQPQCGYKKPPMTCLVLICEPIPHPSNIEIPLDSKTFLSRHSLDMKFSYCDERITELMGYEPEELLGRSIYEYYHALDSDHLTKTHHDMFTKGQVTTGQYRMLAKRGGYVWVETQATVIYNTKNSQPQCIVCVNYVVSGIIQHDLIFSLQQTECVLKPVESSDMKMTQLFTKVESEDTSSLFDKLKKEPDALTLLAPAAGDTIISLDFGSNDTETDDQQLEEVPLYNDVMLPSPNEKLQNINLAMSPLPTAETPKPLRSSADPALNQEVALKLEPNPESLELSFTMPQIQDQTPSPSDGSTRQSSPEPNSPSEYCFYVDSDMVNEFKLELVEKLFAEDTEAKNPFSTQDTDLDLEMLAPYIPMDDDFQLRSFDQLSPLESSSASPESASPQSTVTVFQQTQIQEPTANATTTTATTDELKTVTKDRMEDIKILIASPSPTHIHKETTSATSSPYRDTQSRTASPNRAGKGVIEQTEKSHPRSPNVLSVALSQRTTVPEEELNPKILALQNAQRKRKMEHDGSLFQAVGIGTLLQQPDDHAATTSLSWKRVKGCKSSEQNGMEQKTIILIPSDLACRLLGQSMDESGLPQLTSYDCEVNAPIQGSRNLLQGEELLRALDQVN
Chain of Transcription factor Sp1 (Homo sapiens) (P08047 whole entry, looked up): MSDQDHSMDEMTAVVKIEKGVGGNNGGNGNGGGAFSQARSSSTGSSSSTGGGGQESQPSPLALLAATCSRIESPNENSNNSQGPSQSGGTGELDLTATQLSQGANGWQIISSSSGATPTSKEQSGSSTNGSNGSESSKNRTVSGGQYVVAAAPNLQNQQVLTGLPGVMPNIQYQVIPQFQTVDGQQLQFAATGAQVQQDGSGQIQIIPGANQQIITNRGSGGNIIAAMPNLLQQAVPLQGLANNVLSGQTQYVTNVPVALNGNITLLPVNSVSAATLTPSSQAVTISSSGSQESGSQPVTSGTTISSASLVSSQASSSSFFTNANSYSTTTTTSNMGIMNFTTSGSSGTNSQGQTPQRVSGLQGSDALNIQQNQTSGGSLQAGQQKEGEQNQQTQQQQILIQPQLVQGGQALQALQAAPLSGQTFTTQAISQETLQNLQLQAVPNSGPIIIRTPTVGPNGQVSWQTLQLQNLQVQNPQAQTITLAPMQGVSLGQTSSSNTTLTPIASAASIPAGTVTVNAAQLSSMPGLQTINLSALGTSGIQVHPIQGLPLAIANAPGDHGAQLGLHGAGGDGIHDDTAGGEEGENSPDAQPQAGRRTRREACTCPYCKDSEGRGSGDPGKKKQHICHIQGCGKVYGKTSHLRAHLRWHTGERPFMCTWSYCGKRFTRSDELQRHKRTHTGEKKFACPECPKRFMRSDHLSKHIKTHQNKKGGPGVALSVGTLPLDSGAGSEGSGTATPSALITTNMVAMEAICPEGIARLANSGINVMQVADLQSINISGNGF
Chain of Hepatocyte nuclear factor 6 (Homo sapiens) (Q9UBC0 whole entry, looked up, the tested form may be a part): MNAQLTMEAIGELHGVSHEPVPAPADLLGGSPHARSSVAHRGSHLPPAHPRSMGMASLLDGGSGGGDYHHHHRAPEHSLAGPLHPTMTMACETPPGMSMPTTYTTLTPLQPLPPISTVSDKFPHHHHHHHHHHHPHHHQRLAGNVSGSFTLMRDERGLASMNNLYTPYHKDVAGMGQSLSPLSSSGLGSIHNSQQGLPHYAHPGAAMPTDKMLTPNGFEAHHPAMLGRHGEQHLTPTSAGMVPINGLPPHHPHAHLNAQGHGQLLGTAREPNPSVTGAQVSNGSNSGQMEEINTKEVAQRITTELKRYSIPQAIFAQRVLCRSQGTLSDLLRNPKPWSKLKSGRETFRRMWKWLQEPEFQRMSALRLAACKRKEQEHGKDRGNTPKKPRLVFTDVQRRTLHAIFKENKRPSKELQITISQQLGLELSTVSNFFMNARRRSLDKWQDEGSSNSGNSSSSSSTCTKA

O=S(=O)(O)c1ccc(Nc2nc(Nc3ccc(C=Cc4ccc(Nc5nc(Nc6ccc(S(=O)(=O)O)cc6)nc(N(CCO)CCO)n5)cc4S(=O)(=O)O)c(S(=O)(=O)O)c3)nc(N(CCO)CCO)n2)cc1
active: [11] 21.2 µM
not listed: [18] | [19] | [20]
inactive: all other assays above

CC1(C)C(=O)N(CO)C(=O)N1CO
active: [11] 27.8 µM
not listed: [7] | [12] | [20]
inactive: all other assays above

CN(C)c1ccc2nc3ccc(=[N+](C)C)cc-3sc2c1
active: [3] 41.6 µM | [6] 0.766 µM | [11] 3.95 µM
not listed: [8] | [9] | [12]
inactive: all other assays above

CCCCC(CC)COS(=O)(=O)O (stereo not drawn)
active: [11] 62.9 µM
not listed: [12] | [18] | [20]
inactive: all other assays above
